Laboratory results reported in paper PMC8384837, “Expanding the binding specificity for RNA recognition by a PUF domain”.

What was measured:
Test in all cases: yeast three-hybrid, YBZ-1, SC-Leu-His + 0.5 mM 3-AT, 4 days
Settings in all cases: tags: N-Gal4 AD-HA kept; label: inside an RPR1-promoter hybrid RNA with tandem MS2 sites; ssRNA
[1] = molecular target: PUM1 PUF domain R3-VRW (Homo sapiens, UniProt Q14671 828-1176, C935V;Q939W)
Procedure, shortened: (§1)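 Pumilio-1 PUF domain libraries, randomized at the three base-contacting residues of each repeat, were co-expressed with matching RNA elements from a centromeric plasmid in strain YBZ-1, which carries a LexA–MS2 coat fusion and a HIS3 reporter. Transformants grew for four days on SC-Leu (input) or on SC-Leu-His + 0.5 mM 3-AT (selection), and the repeat regions were PCR-amplified and Illumina-sequenced. The interaction score is the log change in variant frequency from input to selection. That logarithm is base 2, with a pseudocount of 1 where a variant was absent.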

[2] = molecular target: PUM1 PUF domain R8-KNR (Homo sapiens, UniProt Q14671 828-1176, N1122K;Y1123N;Q1126R)
Procedure, shortened: as §1

[3] = molecular target: T1, PUM1 PUF domain R6-FYI (Homo sapiens, UniProt Q14671 828-1176, N1043F;Q1047I)
T1 sequence: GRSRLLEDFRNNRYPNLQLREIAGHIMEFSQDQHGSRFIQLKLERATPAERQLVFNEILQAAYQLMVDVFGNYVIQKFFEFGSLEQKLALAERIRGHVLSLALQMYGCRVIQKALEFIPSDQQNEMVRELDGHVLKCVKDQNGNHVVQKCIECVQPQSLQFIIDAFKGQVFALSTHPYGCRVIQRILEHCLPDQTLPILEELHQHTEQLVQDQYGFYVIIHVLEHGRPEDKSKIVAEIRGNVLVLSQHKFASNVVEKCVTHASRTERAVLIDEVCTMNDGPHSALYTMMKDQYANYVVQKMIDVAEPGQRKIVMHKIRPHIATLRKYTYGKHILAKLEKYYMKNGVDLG
Procedure, shortened: as §1

[4] = molecular target: PUM1 PUF domain R1-VFR (Homo sapiens, UniProt Q14671 828-1176, S863V;R864F;Q867R)
Procedure, shortened: as §1

[5] = molecular target: PUM1 PUF domain R1-GAS (Homo sapiens, UniProt Q14671 828-1176, S863G;R864A;Q867S)
Procedure, shortened: as §1

[6] = molecular target: PUM1 PUF domain R1-RFI (Homo sapiens, UniProt Q14671 828-1176, S863R;R864F;Q867I)
Procedure, shortened: as §1

[7] = molecular target: PUM1 PUF domain R1-KIE (Homo sapiens, UniProt Q14671 828-1176, S863K;R864I;Q867E)
Procedure, shortened: as §1

[8] = molecular target: PUM1 PUF domain R7-RKR (Homo sapiens, UniProt Q14671 828-1176, S1079R;N1080K;E1083R)
Procedure, shortened: as §1

[9] = molecular target: PUM1 PUF domain R3-RMK (Homo sapiens, UniProt Q14671 828-1176, C935R;R936M;Q939K)
Procedure, shortened: as §1

Q: Which binding signal [1] does the source give for “GGCUAGAACUAGUGGAUCCCCCGGCGCCCGGCGGCUCGAGCCCGGGUAAGUGUAAAUAGUCUGCAUGCCGCCGGGCGCCAUGCCUGCAGGUCGACUCUAGAAAACAUG” here?
A: 3.7 log2 enrichment (interaction score)

Q: What about the binding signal [2] of the same sequence?
A: 1.82 log2 enrichment (interaction score)

Q: What about the binding signal [3] of the same sequence?
A: 2.78 log2 enrichment (interaction score)

Q: How did the binding signal [4] turn out when “GGCUAGAACUAGUGGAUCCCCCGGCGCCCGGCGGCUCGAGCCCGGGUAAGUGUAAAUCGUCUGCAUGCCGCCGGGCGCCAUGCCUGCAGGUCGACUCUAGAAAACAUG” was run?
A: 3.96 log2 enrichment (interaction score)

Q: What about the binding signal [5] of the same sequence?
A: 2.52 log2 enrichment (interaction score)

Q: Which results are given for “GGCUAGAACUAGUGGAUCCCCCGGCGCCCGGCGGCUCGAGCCCGGGUAAGUGUAAAUUGUCUGCAUGCCGCCGGGCGCCAUGCCUGCAGGUCGACUCUAGAAAACAUG”?
A: binding signal [4]: 1.47 log2 enrichment (interaction score); binding signal [6]: 2.47 log2 enrichment (interaction score); binding signal [7]: 3.28 log2 enrichment (interaction score)

Q: How did the binding signal [8] turn out when “GGCUAGAACUAGUGGAUCCCCCGGCGCCCGGCGGCUCGAGCCCGGGUAAGUUUAAAUAGUCUGCAUGCCGCCGGGCGCCAUGCCUGCAGGUCGACUCUAGAAAACAUG” was run?
A: 2.99 log2 enrichment (interaction score)

Q: For “GGCUAGAACUAGUGGAUCCCCCGGCGCCCGGCGGCUCGAGCCCGGGUAAGCGUAAAUAGUCUGCAUGCCGCCGGGCGCCAUGCCUGCAGGUCGACUCUAGAAAACAUG”, which binding signal [2] is on record?
A: 2.46 log2 enrichment (interaction score)

Q: How did the binding signal [9] turn out when “GGCUAGAACUAGUGGAUCCCCCGGCGCCCGGCGGCUCGAGCCCGGGUAAGUGUAAUUAGUCUGCAUGCCGCCGGGCGCCAUGCCUGCAGGUCGACUCUAGAAAACAUG” was run?
A: 4.31 log2 enrichment (interaction score)
